Experimental data reported in PubChem BioAssay (NCATS).
Records with an inconclusive call do not appear. Active and inactive are the calls of the source. Calls follow the shape of the dose curve; as a rule, active = well fitted curve in the direction sought with a large enough effect; inconclusive = small, poorly fitted or top-dose-only effect, or another doubt; inactive = no such curve, though single readings can be large; an effect the other way counts as inactive or inconclusive.

Key:
[1] = qHTS of pediatric cancer cell lines to identify multiple opportunities for drug repurposing: Confirmatory screen for MG 63 (6-TG R) cells (AID 1347119); also: nearly all actives have a fitted effect of over 55% in size; also: potency is read from the fitted curve at half-maximal effect
How it was run: (§1)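 Cells (500-1,000/well) rested 5 h, then received compounds for 48 h; metabolically active cells were measured by CellTiter-Glo luminescence. Final concentrations spanned up to 46 µM (MIPE, 11-point) or 0.59 nM-46 µM (NPC, 8-point) in primary screens, 11-point in follow-ups.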

[2] = qHTS of pediatric cancer cell lines to identify multiple opportunities for drug repurposing: Confirmatory screen for control Hh wild type fibroblast cells (AID 1347121); also: nearly all actives have a fitted effect of over 70% in size
How it was run: as §1

[3] = qHTS of pediatric cancer cell lines to identify multiple opportunities for drug repurposing: Confirmatory screen for RD cells (AID 1347124);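 also: cells exposed to compound for 48 h before viability readout; nearly all actives have a fitted effect of over 65% in size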
How it was run: as §1

[4] = qHTS of pediatric cancer cell lines to identify multiple opportunities for drug repurposing: Confirmatory screen for Rh18 cells (AID 1347125); also: nearly all actives have a fitted effect of over 55% in size
How it was run: as §1

[5] = qHTS of pediatric cancer cell lines to identify multiple opportunities for drug repurposing: Confirmatory screen for Rh30 cells (AID 1347126); also: nearly all actives have a fitted effect of over 55% in size
How it was run: as §1

[6] = qHTS of pediatric cancer cell lines to identify multiple opportunities for drug repurposing: Confirmatory screen for Saos-2 cells (AID 1347127); also: nearly all actives have a fitted effect of over 60% in size; also: potency is read from the fitted curve at half-maximal effect
How it was run: as §1

[7] = qHTS of pediatric cancer cell lines to identify multiple opportunities for drug repurposing: Confirmatory screen for OHS-50 cells (AID 1347128);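 also: compound exposure lasted 48 h at 37 degrees C; nearly all actives have a fitted effect of over 55% in size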; also: potency is read from the fitted curve at half-maximal effect
How it was run: as §1

[8] = qHTS of pediatric cancer cell lines to identify multiple opportunities for drug repurposing: Confirmatory screen for U-2 OS cells (AID 1347122); also: nearly all actives have a fitted effect of over 65% in size
How it was run: as §1

[9] = qHTS of pediatric cancer cell lines to identify multiple opportunities for drug repurposing: Confirmatory screen for SK-N-SH cells (AID 1347129);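 also: cells exposed to compound for 48 h before viability read; nearly all actives have a fitted effect of over 60% in size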
How it was run: as §1

Measured: Potency

O=C(O)c1ccc(-c2c[nH]c3ncc(-c4ccccc4)cc23)cc1C1CCCC1
not listed: [8] | [9]
inactive: all other assays above

CC[C@]1(O)C[C@@H]2CN(CCc3c([nH]c4ccccc34)[C@@](C(=O)OC)(c3cc4c(cc3OC)N(C=O)[C@@H]3C45CCN4CC=C[C@](CC)([C@H]45)[C@@H](OC(C)=O)[C@]3(O)C(=O)OC)C2)C1 (stereo partly specified)
not listed: [5]
inactive: all other assays above

CN[C@@H](C)C(=O)N[C@H]1CN(C(=O)CC(C)C)CC[C@H]2CC[C@@H](C(=O)NC(c3ccccc3)c3ccccc3)N2C1=O
not listed: [6]
inactive: all other assays above

OC[C@H]1O[C@@H](n2cnc3c2NC=NC[C@@H]3O)C[C@H]1O
inactive: all assays above

N[C@@]1(C(=O)O)CS(=O)(=O)[C@H]2[C@H](C(=O)O)[C@H]21
active: [1] 13100 nM | [6] 1310 nM | [7] 928 nM
inactive: all other assays above

CC1(C)S[C@H]2[C@H](NC(=O)[C@@H](N)c3ccc(O)cc3)C(=O)N2[C@@H]1C(=O)O
inactive: all assays above

CCCCCCCCCCCC1=C(O)C(=O)C=C(O)C1=O
not listed: [7] | [8] | [9]
inactive: all other assays above
